Reference: PubChem BioAssay (Tox21)
Inconclusive results are not listed. Calls of active or inactive are those of the source. Unless noted, calls come from the whole dose curve; as a rule, active = well fitted curve in the direction sought with a large enough effect in the repeat runs; inconclusive = weak or mixed curves; inactive = no such curve, though single readings can be large; an effect the other way counts as inactive or inconclusive.

How the values were obtained:
[1] = qHTS assay to test for compound auto fluorescence at 535 nm (green) in HEK293 cells (AID 720680)
[2] = qHTS assay to test for compound auto fluorescence at 460 nm (blue) in HEK293 cell free culture (AID 720681)
Procedure, shortened: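 Blue fluorescence (Ex 405/Em 460 nm, triamterene-equivalent) was read immediately after pin transfer of compound or DMSO into medium (DMEM, 10% FBS) without cells.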

[3] = qHTS assay to test for compound auto fluorescence at 535 nm (green) in HEK293 cell free culture (AID 720682)
Procedure, shortened: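 No cells present: wells hold DMEM supplemented with 10% FBS, into which compound or vehicle is pinned. Green emission is then recorded (485 nm excitation, 535 nm emission) and scaled to fluorescein.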

[4] = qHTS assay to test for compound auto fluorescence at 590 nm (red) in HepG2 cell free culture (AID 720684)
Procedure, shortened: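 No cells present: MEM + 10% FBS only. Compound pinned in, red label read (540/590 nm). Activity = fluorescence equivalent to Rose Bengal sodium.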

[5] = qHTS assay to test for compound auto fluorescence at 460 nm (blue) in HepG2 cell free culture (AID 720685)
Procedure, shortened: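 Cell-free plates of MEM plus 10% FBS received 23 nL compound or DMSO vehicle; blue-channel (405/460 nm) intensity scored against triamterene as reference fluorophore.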

[6] = qHTS assay to test for compound auto fluorescence at 535 nm (green) in HepG2 cell free culture (AID 720686)
[7] = qHTS assay to test for compound auto fluorescence at 460 nm (blue) in HepG2 cells (AID 720687)
Procedure, shortened: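 Blue-channel autofluorescence (Ex/Em 405/460 nm, triamterene-equivalent) was measured after 1 hr compound exposure at 37 C, 5% CO2. Cells were HepG2, plated overnight at 37 C in MEM plus 10% FBS.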

[8] = biological target: Glucocorticoid receptor (Homo sapiens) (UniProt P04150); test: qHTS assay to identify small molecule agonists of the glucocorticoid receptor (GR) signaling pathway (AID 720691; active = well fitted activation curve with a large enough effect in the signal ratio in the repeat runs, not every such curve was filed as active; the % refers to the signal ratio; note: potency is the fitted concentration of half-maximal effect); conditions: GR-bla HeLa, beta-lactamase reporter ratio, 18 h; activation: at 62.4 µM (top of the series)
Chain of Glucocorticoid receptor (Homo sapiens) (P04150 whole entry, looked up): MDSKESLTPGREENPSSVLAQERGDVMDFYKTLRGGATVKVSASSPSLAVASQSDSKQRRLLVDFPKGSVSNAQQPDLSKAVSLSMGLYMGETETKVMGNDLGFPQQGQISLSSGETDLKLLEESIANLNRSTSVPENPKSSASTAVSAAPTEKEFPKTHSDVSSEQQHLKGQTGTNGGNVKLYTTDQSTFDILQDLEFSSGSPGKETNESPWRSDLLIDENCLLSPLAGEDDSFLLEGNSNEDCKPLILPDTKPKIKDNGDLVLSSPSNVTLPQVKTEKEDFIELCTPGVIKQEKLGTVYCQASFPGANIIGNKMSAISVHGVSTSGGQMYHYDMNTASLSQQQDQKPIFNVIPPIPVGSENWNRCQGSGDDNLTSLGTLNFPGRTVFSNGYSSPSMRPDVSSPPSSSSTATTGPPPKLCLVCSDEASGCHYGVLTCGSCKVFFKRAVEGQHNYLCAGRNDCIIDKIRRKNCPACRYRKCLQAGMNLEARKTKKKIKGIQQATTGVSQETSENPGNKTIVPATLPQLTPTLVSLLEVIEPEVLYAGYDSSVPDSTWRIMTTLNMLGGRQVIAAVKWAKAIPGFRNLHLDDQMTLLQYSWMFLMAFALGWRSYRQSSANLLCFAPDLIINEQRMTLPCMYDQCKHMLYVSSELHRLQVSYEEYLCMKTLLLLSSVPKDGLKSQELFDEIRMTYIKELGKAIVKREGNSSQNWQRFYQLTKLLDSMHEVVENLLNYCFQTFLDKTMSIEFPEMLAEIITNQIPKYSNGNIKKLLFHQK
Procedure, shortened: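 Cells: GR-bla HeLa, endogenous GR with stably integrated GRE-beta-lactamase reporter. Treatment 18 h, 37 C, compounds delivered in DMSO. Detection via LiveBLAzer B/G FRET substrate, 2 h RT, fluorescence intensity.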

[9] = biological target: Glucocorticoid receptor (Homo sapiens) (UniProt P04150); test: qHTS assay to identify small molecule antagonists of the glucocorticoid receptor (GR) signaling pathway (AID 720692; active = well fitted inhibition curve with a large enough effect in the signal ratio in the repeat runs, not every such curve was filed as active; the % refers to the signal ratio)
Procedure, shortened: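 Quantitative HTS in antagonist format: HeLa cells expressing endogenous GR and a stably integrated GRE-bla reporter, stimulated with 5 nM dexamethasone (final) alongside test compounds for 18 h.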

[10] = qHTS assay to identify small molecule antagonists of the glucocorticoid receptor (GR) signaling pathway - cell viability counter screen (AID 720693); note: nearly all actives have a fitted effect of over 55% in size; note: potency is the fitted concentration of half-maximal effect
[11] = qHTS assay for identifying genotoxic compounds that show differential cytotoxicity against isogenic chicken DT40 cell lines with known DNA damage response pathways - wild type cell line (AID 743012); note: nearly all actives have a fitted effect of over 60% in size; note: potency is the fitted concentration of half-maximal effect
Procedure, shortened: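 Luminescent ATP viability signal (CellTiter-Glo, 30 min RT) recorded after wild type DT40 cells were incubated with compounds for 40 h at 37 C/5% CO2.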

[12] = qHTS assay for identifying genotoxic compounds that show differential cytotoxicity against isogenic chicken DT40 cell lines with known DNA damage response pathways - Rev3 mutant cell line (AID 743014); note: nearly all actives have a fitted effect of over 55% in size; note: potency is the fitted concentration of half-maximal effect
[13] = qHTS assay for identifying genotoxic compounds that show differential cytotoxicity against isogenic chicken DT40 cell lines with known DNA damage response pathways - Rad54/Ku70 mutant cell line (AID 743015); note: nearly all actives have a fitted effect of over 60% in size; note: potency is the fitted concentration of half-maximal effect
[14] = biological target: Androgen receptor (Homo sapiens) (UniProt P10275); test: qHTS assay to identify small molecule antagonists of the androgen receptor (AR) signaling pathway (AID 743035; active = well fitted inhibition curve with a large enough effect in the signal ratio in the repeat runs, not every such curve was filed as active; the % refers to the signal ratio)
Chain of Androgen receptor (Homo sapiens) (P10275 whole entry, looked up): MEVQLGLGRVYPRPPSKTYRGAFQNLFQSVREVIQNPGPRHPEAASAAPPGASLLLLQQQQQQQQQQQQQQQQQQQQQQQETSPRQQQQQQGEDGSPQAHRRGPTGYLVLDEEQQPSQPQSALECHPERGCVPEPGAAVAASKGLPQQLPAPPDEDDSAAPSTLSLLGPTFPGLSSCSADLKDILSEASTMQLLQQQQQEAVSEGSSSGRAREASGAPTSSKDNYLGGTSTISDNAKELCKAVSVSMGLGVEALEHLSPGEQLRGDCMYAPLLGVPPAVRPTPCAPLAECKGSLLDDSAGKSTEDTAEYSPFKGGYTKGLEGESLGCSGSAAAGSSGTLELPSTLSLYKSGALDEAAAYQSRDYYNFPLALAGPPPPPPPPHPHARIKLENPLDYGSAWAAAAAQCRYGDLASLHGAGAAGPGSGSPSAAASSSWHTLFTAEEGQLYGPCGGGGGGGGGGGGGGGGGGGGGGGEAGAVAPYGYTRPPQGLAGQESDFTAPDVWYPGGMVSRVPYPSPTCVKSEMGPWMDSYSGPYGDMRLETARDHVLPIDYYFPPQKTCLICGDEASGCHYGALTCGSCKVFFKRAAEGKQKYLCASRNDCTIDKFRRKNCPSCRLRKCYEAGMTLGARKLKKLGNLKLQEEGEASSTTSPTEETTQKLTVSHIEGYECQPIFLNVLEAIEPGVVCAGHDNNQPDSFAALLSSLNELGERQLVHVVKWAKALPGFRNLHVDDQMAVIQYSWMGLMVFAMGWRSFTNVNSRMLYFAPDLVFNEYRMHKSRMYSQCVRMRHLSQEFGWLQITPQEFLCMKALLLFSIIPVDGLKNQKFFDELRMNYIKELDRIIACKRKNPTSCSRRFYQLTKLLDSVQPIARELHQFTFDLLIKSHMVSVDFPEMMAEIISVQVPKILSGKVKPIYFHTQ
Procedure, shortened: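 Quantitative HTS of the Tox21 10K library used HEK293 AR-UAS-bla cells stimulated with R1881 alongside compound for 16 h at 37C, followed by beta-lactamase FRET detection (LiveBLAzer B/G, 2 h, RT).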

[15] = biological target: Androgen receptor (Homo sapiens) (UniProt P10275); test: qHTS assay to identify small molecule agonists of the androgen receptor (AR) signaling pathway (AID 743036; active = well fitted activation curve with a large enough effect in the signal ratio in the repeat runs, with a control signal flat, not every such curve was filed as active; the % refers to the signal ratio)
Procedure, shortened: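 Quantitative HTS of the Tox21 10K library in HEK293 cells bearing a stably integrated UAS-controlled beta-lactamase reporter. Compound exposure lasted 16 h at 37C. Reporter activity was detected by FRET substrate fluorescence after 2 h at room temperature.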

[16] = biological target: Androgen receptor (Homo sapiens) (UniProt P10275); test: qHTS assay to identify small molecule agonists of the androgen receptor (AR) signaling pathway using the MDA cell line (AID 743040; note: nearly all actives have a fitted effect of over 20% in size)
Procedure, shortened: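 Stable MMTV-luciferase reporter in MDA-kb2 cells; note the promoter carries GR as well as AR response elements. 16 h compound treatment, 37C, 0% CO2; ONE-Glo luminescence endpoint.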

[17] = qHTS assay to identify small molecule antagonists of the androgen receptor (AR) signaling pathway using the MDA cell line - cell viability counter screen (AID 743041; note: nearly all actives have a fitted effect of over 45% in size; note: potency is the fitted concentration of half-maximal effect)
Procedure, shortened: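 Using the breast carcinoma line MDA-kb2 AR-luc, test chemicals were co-incubated with R1881 for 16 h; CellTiter-Fluor reagent, added at 15.5 h, provided a fluorescence measure of live cells.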

[18] = biological target: Androgen receptor (Homo sapiens) (UniProt P10275); test: qHTS assay to identify small molecule antagonists of the androgen receptor (AR) signaling pathway using the MDA cell line (AID 743042; note: nearly all actives have a fitted effect of over 55% in size; note: potency is the fitted concentration of half-maximal effect)
Procedure, shortened: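 Antagonist mode: compounds plus R1881 agonist added to MDA-kb2 AR-luc cells, incubated 16 h at 37C. Luciferase reporter luminescence quantified, with multiplexed CellTiter-Fluor readout for cell viability.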

[19] = qHTS assay to test for compound auto fluorescence at 590 nm (red) in HEK293 cell free culture (AID 720683)
Procedure, shortened: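 Red-channel autofluorescence of compounds in culture medium (DMEM, 10% FBS), no cells, measured at 540/590 nm. Rose Bengal sodium is the reference fluorophore for equivalence.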

[20] = qHTS assay to identify small molecule antagonists of the androgen receptor (AR) signaling pathway - cell viability counter screen (AID 743033; note: nearly all actives have a fitted effect of over 45% in size; note: potency is the fitted concentration of half-maximal effect)

Measured: Potency

CCOC(=O)CCC(=O)O[C@H]1[C@H](O[C@@H]2[C@@H](C)[C@H](O[C@H]3C[C@@](C)(OC)[C@@H](O)[C@H](C)O3)[C@@H](C)C(=O)O[C@H](CC)[C@@](C)(O)[C@H](O)[C@@H](C)C(=O)[C@H](C)C[C@@]2(C)O)O[C@H](C)C[C@@H]1N(C)C
not listed: [19] | [20]
inactive: all other assays above

CCCCCCOc1ccc(C(=N)N(CCCC)CCCC)c2ccccc12
active: [10] 13.4 µM | [11] 3.76 µM | [12] 5.31 µM | [13] 5.96 µM | [20] 15.1 µM | [17] 18.8 µM | [18] 16.8 µM
not listed: [4] | [8] | [9] | [14] | [15]
inactive: all other assays above

CCC(=O)O[C@]1(C(=O)CCl)[C@@H](C)C[C@H]2[C@@H]3C[C@H](F)C4=CC(=O)C=C[C@]4(C)[C@@]3(F)[C@@H](O)C[C@@]21C
active: [8] 0.0007 µM | [11] 11.9 µM | [12] 7.5 µM | [13] 23.7 µM
not listed: [4] | [9] | [14] | [15] | [16] | [18]
inactive: all other assays above

CCN(CC)CCC(=O)N1c2ccccc2Sc2ccc(Cl)cc21
active: [11] 8.41 µM | [12] 10.6 µM | [13] 11.9 µM
not listed: [4] | [9] | [14] | [15] | [16] | [17] | [18]
inactive: all other assays above

NCCCC[C@H](N)C(=O)O
not listed: [4] | [11]
inactive: all other assays above

C=C[C@]1(C)C[C@@H](OC(=O)CSCCN(CC)CC)[C@]2(C)[C@H](C)CC[C@]3(CCC(=O)[C@H]32)[C@@H](C)[C@@H]1O
active: [11] 5.31 µM | [12] 5.96 µM | [13] 6.68 µM
not listed: [4] | [8] | [14] | [15] | [16] | [18]
inactive: all other assays above

CCOC(=O)c1cc(-c2ccccc2)nc2ccc(C)cc12
not listed: [4] | [9] | [11] | [12] | [13] | [15]
inactive: all other assays above

CCCOc1ccc2nc(NC(=O)OC)sc2c1
active: [11] 2.37 µM | [12] 2.66 µM | [13] 3.35 µM
not listed: [4] | [9] | [14] | [15] | [16] | [18]
inactive: all other assays above

CN1CC(O)c2cc(N=NC(N)=O)c(O)cc21 (configuration not stated)
not listed: [14] | [15] | [16] | [17] | [18] | [19]
inactive: all other assays above

O=c1[nH]cnc2[nH]cc(CN3CCCCC3)c12
not listed: [14] | [15] | [16] | [18] | [19]
inactive: all other assays above

N[C@H](CCC(=O)O)C(=O)O
not listed: [4] | [9] | [14] | [15] | [16] | [18]
inactive: all other assays above

COc1cc(/C=C/C(=O)N2CCN(CC(=O)N3CCCC3)CC2)cc(OC)c1OC
not listed: [4] | [9] | [10] | [12] | [20]
inactive: all other assays above

O=C(O)c1ccc(OCCn2ccnc2)cc1
not listed: [14] | [15] | [16] | [18] | [19]
inactive: all other assays above

CC1(C)C2CC[C@]3(C)[C@H](C(=O)C=C4[C@@H]5C[C@@](C)(C(=O)O)CC[C@]5(C)CC[C@]43C)[C@@]2(C)CC[C@@H]1O[C@H]1O[C@H](C(=O)O)[C@@H](O)[C@H](O)[C@H]1O[C@@H]1O[C@H](C(=O)O)[C@@H](O)[C@H](O)[C@H]1O (some centres not stated)
not listed: [8] | [9] | [14] | [15] | [16] | [18] | [19]
inactive: all other assays above

COC(=O)[C@H]1[C@H]2C[C@@H]3c4[nH]c5cc(OC)ccc5c4CCN3C[C@H]2C[C@H](OC)[C@@H]1OC
inactive: [1] | [3] | [19] | [4] | [6] | [8] | [9] | [10] | [11] | [13] | [20]
